Among all 350,000 compounds or so, about 31,000 (8.9%) were called active. Roughly 15% stayed inconclusive and do not appear here. The call rests on the fitted dose curve; in most records, active means well fitted inhibition curve with a large enough effect; inconclusive means small, poorly fitted or top-dose-only effect; inactive means no such curve, though single readings can be large or run the other way. This excerpt belongs to a sample that is enriched for actives.
Molecular target: Histone-lysine N-methyltransferase EHMT2 (Homo sapiens) (UniProt Q96KQ7)
Assay: qHTS Assay for Inhibitors of Histone Lysine Methyltransferase G9a; further: nearly all actives have a fitted effect of over 75% in size
Settings: G9a H3K9 monomethylation, AlphaScreen, 2 h; series mostly up to 59 µM; activity, negative = inhibition: at the top concentration
Summary of the method: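 G9a (20 nM) preincubated 15 min RT with compounds, then 500 nM biotinylated H3K9 peptide and 20 uM SAM added; 2 h RT reaction. Monomethyl-H3K9 product detected by AlphaScreen with anti-H3K9me1 antibody, streptavidin donor and anti-rabbit IgG acceptor beads.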
On the % scale 0 is the no-effect control and ±100 the full control effect; potency means the concentration at half of the fitted maximal effect.

Histone-lysine N-methyltransferase EHMT2 (Homo sapiens), sequence (Q96KQ7 913-1193 limits assumed): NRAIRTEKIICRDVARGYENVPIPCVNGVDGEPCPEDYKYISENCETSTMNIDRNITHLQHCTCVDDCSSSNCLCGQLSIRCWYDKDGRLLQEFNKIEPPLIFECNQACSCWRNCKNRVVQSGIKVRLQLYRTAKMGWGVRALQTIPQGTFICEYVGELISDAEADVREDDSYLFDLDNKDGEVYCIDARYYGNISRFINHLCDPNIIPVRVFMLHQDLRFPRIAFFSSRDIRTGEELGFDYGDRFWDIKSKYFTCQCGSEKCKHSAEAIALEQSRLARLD

Compound | Potency | activity, negative = inhibition
CN(Cc1ccccc1)C(=O)c1cn(C)c2ccc(S(=O)(=O)N(C)C3CCCCC3)cc2c1=O |  | -1.49% (inactive)
O=c1oc2ccc(C#CC3(O)CCCCC3)cc2cc1-n1cc(-c2ccsc2)nn1 |  | -0.586% [at 0.501 µM] (inactive)
COc1ccc(-n2ccn(CC(=O)Nc3ccc(C)c(C)c3)c(=O)c2=O)cc1OC |  | -34.1% (inactive)
Cc1nn(C(=O)c2c(F)cccc2F)c(C)c1S(=O)(=O)N1CCOCC1 |  | 8.64% (inactive)
CN(C)S(=O)(=O)c1cccc(NC(=S)N/N=C/C(=O)c2ccccc2)c1 |  | 75.6% (inactive)
O=C(CCCN=C1NS(=O)(=O)c2ccccc21)OCC(=O)c1ccc(F)c(F)c1 | 44.7 µM (active) | 
O=C(NCc1ccc(Cl)cc1)c1ccc2c(c1)nnn2C1CCCC1 |  | -6.56% (inactive)
Cc1oc2ncnc(N3CCCCC3)c2c1C(=O)N1CCN(c2cccc(Cl)c2)CC1 |  | -29.8% (inactive)
Cc1ccc2c(CSc3nncs3)cc(=O)oc2c1 | 50.1 µM (active) | 
CCOC(=O)N1CCN(C(=O)c2cn(C)c3ccc(S(=O)(=O)N4CCCC4)cc3c2=O)CC1 |  | -3.84% (inactive)
Cc1cccc(C)c1NC(=O)CSc1ccc([N+](=O)[O-])cn1 |  | -14.7% (inactive)
COc1ccc(OC)c(NC(=O)CN2CCCN(Cc3cc(C)ccc3C)S2(=O)=O)c1 |  | 0.769% (inactive)
CN1CCN(NC(=O)Nc2ccc(Br)cc2)CC1 |  | 10.4% [at 102 µM] (inactive)
CSc1ccccc1N1CCN(CCCCCC(=O)NC2CCCc3ccccc32)CC1 (stereo unspecified) | 21.2 µM (active) | 
O=C(NCCc1c[nH]c2ccccc12)C1CCN(Cc2ccc(Br)cc2)CC1 |  | -6.03% (inactive)
Cc1ccc(C(=O)Nc2cccc3ncccc23)cc1[N+](=O)[O-] |  | 35.3% [at 12.7 µM] (inactive)
COc1ccc(CCNC(=O)COC(=O)c2cc(=O)c3ccccc3o2)cc1 |  | 21.3% [at 12.7 µM] (inactive)
c1cnc(N2CCN(c3ccc4ccccc4n3)CC2)nc1 |  | 9.32% [at 102 µM] (inactive)
O=C(NC1CCCCC1)c1ccc(-c2ccc(Cl)cc2)o1 | 44.7 µM (active) | 
Cc1nc2ccc(S(=O)(=O)N(CC(=O)Nc3ccc(F)cc3)Cc3ccccc3)cc2s1 |  | 9.8% (inactive)
C/C(=N\NC(=O)NC1CCCCC1)c1ccc(OC(F)F)cc1OC(F)F |  | 7.82% [at 102 µM] (inactive)
Cc1ccc(COc2ccc(/C=N/NC(=O)CN3CCCCC3)cc2)cc1 |  | -11.8% [at 102 µM] (inactive)
O=C(NCc1ccc(Cl)cc1)C(=O)NCC1CCCN1S(=O)(=O)c1cccs1 (stereo unspecified) |  | 1.44% [at 102 µM] (inactive)
Cc1ccc(N2C(=O)C3C(c4ccccc4)(C2=O)C3(c2ccccc2)c2ccccc2)cc1 (stereo unspecified) |  | 28.9% [at 12.7 µM] (inactive)

Compound | Potency | activity, negative = inhibition
COC(=O)CN1C(=O)CSc2ccc(S(=O)(=O)Nc3cc(C)ccc3C)cc21 |  | -6.35% (inactive)
CCN(CC)C(=O)c1nc[nH]c1C(=O)N(C)Cc1ccccc1 |  | -4.89% [at 2.33 µM] (inactive)
C[C@H](NC(=O)c1ccccc1Cl)C(=O)OCC(=O)N1CCN(c2ccccc2)CC1 |  | -0.744% [at 12.7 µM] (inactive)
Cc1cccc(NC(=O)CSc2nc(-c3ccco3)cc(C(F)(F)F)n2)c1C |  | 8.51% (inactive)
COc1cccc(NC(=O)CN(C)C(=O)Cc2ccc(Cl)cc2Cl)c1 |  | 1.78% [at 102 µM] (inactive)
CCOc1cccc2cc(C(=O)OCC(=O)Nc3c(C)cccc3CC)c(=O)oc12 | 44.7 µM (active) | 
C/C(=N/NC(=O)c1ccc(Br)o1)c1ccc(C)o1 |  | 3.1% (inactive)
Cc1nnc(C)n1-c1ccc(C(=O)Nc2cccc(Br)c2)cc1 |  | -0.406% (inactive)
Cc1ccc(/C=C/C(=O)OCC(=O)Nc2cccnc2Cl)cc1 |  | 5.18% [at 12.7 µM] (inactive)
COc1ccc(NC(=O)ON=C2c3ccccc3-c3ccccc32)cc1 | 25.1 µM (active) | 
O=C(c1cncc(Br)c1)N1CCN(c2ccc([N+](=O)[O-])cc2)CC1 |  | -29.7% (inactive)
Cc1ccccc1OCC(=O)Nc1ccc(S(=O)(=O)N2CCOCC2)cc1 |  | 2.97% [at 102 µM] (inactive)
COc1cccc(NC(=O)CSc2nnc(-c3cccnc3)o2)c1 |  | -41.5% [at 102 µM] (inactive)
Cn1c(SCC(=O)c2cccs2)nnc1-c1ccco1 | 50.1 µM (active) | 
CCOC(=O)c1ccccc1NC(=O)CC1Nc2ccccc2NC1=O (stereo unspecified) |  | -4.54% (inactive)
Cc1cc(C)nc(NC(=O)C(C)N2C(=O)c3ccccc3C2=O)n1 (stereo unspecified) |  | -3.61% [at 102 µM] (inactive)
Cc1cc(F)ccc1S(=O)(=O)Nc1ccc(C(=O)N(C)Cc2ccco2)cc1 |  | 23.8% [at 2.33 µM] (inactive)
COc1cccc(-n2c(SCC(=O)c3c[nH]c4ccccc34)nc3ccccc3c2=O)c1 |  | 11.3% (inactive)
COc1cccc(CNC(=O)CN2C(=O)CCc3cc(S(=O)(=O)N4CCOCC4)ccc32)c1 |  | 23.9% (inactive)
Cc1ccccc1-c1nc2cc(NC(=O)c3cccc(OCCC(C)C)c3)ccc2o1 |  | 0.952% (inactive)
CCC(=O)Nc1ccc2nc(SCC(=O)N3CCc4ccccc43)sc2c1 |  | 5.3% (inactive)
Cc1ccc(COC(=O)CN2C(=O)NC3(CCCC3)C2=O)cc1 |  | -12.1% [at 12.7 µM] (inactive)
Cc1ccc(-c2csc(N3CCN(c4cc5c(cc4Cl)nc(-c4ccncc4)n5CCOCCO)CC3)n2)cc1 | 50.1 µM (active) | 
O=c1c([N+](=O)[O-])cc(C(F)(F)F)cn1Cc1cccc(Cl)c1 |  | 71.8% (inactive)

Compound | Potency | activity, negative = inhibition
Cc1ccccc1Nc1scc(-c2ccc(Br)cc2)[n+]1-c1ccccc1C | 20 µM (active) | 
CCOc1cccc2cc(-c3cn4c(n3)sc3cc(C)ccc34)c(=O)oc12 |  | -3.75% (inactive)
CCN(CC)S(=O)(=O)c1ccc(N2CCOCC2)c(C(=O)O)c1 |  | -9.66% (inactive)
Cc1ccc(NC(=O)c2csc3c2CCCC3)cc1 |  | 1.14% [at 102 µM] (inactive)
CCOC(=O)C1CCCN(CC(=O)Nc2cc(C)c3c(=O)oc4ccccc4c3n2)C1 (stereo unspecified) |  | -12% (inactive)
COc1cc(NC(=O)CN2CCN(S(=O)(=O)c3ccc(Br)cc3)CC2)cc(OC)c1 |  | -2.68% (inactive)
CCOc1ccc(OCC)c(NC(=O)c2cc(C)nc3c2c(C)nn3-c2cccc(Cl)c2C)c1 |  | -2.87% (inactive)
COc1ccc(CCNC(=O)CCCn2c(=O)c3ccccc3n(Cc3ccc(F)cc3Cl)c2=O)cc1OC |  | 34.5% (inactive)
CC(C)n1c(-c2cccs2)nc2ccccc21 |  | 0.456% (inactive)
COc1ccc(C(=O)OCC(=O)Nc2ccc3[nH]c(=O)[nH]c3c2)c(OC)c1OC |  | 4.23% [at 0.501 µM] (inactive)
Cc1cccc(C)c1-n1ncc(C(=O)NCCCN2CCCCC2)c1C1CCN(C(=O)OC(C)(C)C)CC1 |  | -25% (inactive)
COc1ccc(Nc2cc(=O)n(-c3ccccc3)c3c2c(=O)n(C)c(=O)n3C)cc1 |  | -9.11% [at 102 µM] (inactive)
Cc1ccc(OCCC(=O)Nc2ccc(S(=O)(=O)Nc3nccs3)cc2)cc1 |  | 15% [at 12.7 µM] (inactive)
COC(=O)[C@H](Cc1ccccc1)NC(=O)N1CC(C)OC(C)C1 (stereo partly specified) |  | 10.9% [at 102 µM] (inactive)
Cc1ccc(NC(=O)CSc2nc3c([nH]c4ccccc43)c(=O)n2-c2ccccc2)cc1Cl |  | 0.779% (inactive)
Cc1ccccc1CN1CCN(CC(=O)NCc2ccccn2)C1=O |  | 5.93% (inactive)
Cc1nonc1C1CCCN1C(=O)c1cc(COc2cccc(C(F)(F)F)c2)on1 (stereo unspecified) |  | 24.4% [at 102 µM] (inactive)
COc1ccc(NC(=O)CCCc2nnc3n(CCC(C)C)c(=O)c4sccc4n23)c(OC)c1 |  | -29% (inactive)
CCC1CCCCN1C(=O)Cn1c(=O)n(CCCCCC(=O)NCc2ccccc2)c(=O)c2sccc21 (stereo unspecified) |  | -0.514% (inactive)
CCCOc1cccc(C(=O)Nc2cccc(NC(=O)c3ccc(C(C)(C)C)cc3)c2)c1 |  | -0.125% (inactive)
CS(=O)(=O)Nc1ccccc1C(=O)OCC(=O)NC1CC1 |  | 15.6% [at 12.7 µM] (inactive)
CCCCCC(=O)NC(=S)NNC(=O)c1ccc([N+](=O)[O-])cc1 | 8.91 µM (active) | 
Cc1cc(-c2ccc(C)c(S(=O)(=O)N3c4ccccc4CC3C)c2)on1 (stereo unspecified) |  | -1.74% (inactive)
COC(=O)c1cc(C)sc1NC(=O)CC1Nc2ccccc2NC1=O (stereo unspecified) | 50.1 µM (active) | 

Compound | Potency | activity, negative = inhibition
S=c1[nH]c2ccccc2c2ccccc12 | 8.91 µM (active) | 
O=C(Nc1ccccc1Cl)N1CCC(CN2CCCCC2)CC1 |  | -2.61% (inactive)
COc1cc(CN2CCC(n3nccc3NC(=O)CCCc3ccccc3)CC2)ccc1O | 70.8 µM (active) | 
COc1ccc(/C=N/NC(=O)c2ccc(Cl)cc2)cc1COC(C)=O |  | -4.32% (inactive)
O=C(CSc1ncnc2sccc12)N1CCN(C(=O)c2cccs2)CC1 |  | 14% [at 12.7 µM] (inactive)
CCOC(=O)CSc1nnc(CNc2nc(-c3ccccc3)cs2)n1C |  | 2.05% [at 12.7 µM] (inactive)
COC(=O)c1sccc1S(=O)(=O)N(CC(=O)Nc1ccc(C)c(F)c1)c1ccc(C)c(C)c1 |  | 17% (inactive)
O=C(OCc1cc(=O)n2nc(C3CC3)sc2n1)c1ccccc1Cl |  | 0.251% (inactive)
O=[N+]([O-])c1ccccc1/C=N/n1c(COc2ccccc2)n[nH]c1=S | 1 µM (active) | 
COc1ccccc1C(=O)Nc1c(C(=O)Nc2ccc(C)cc2)oc2ccccc12 |  | -5.27% (inactive)
S=c1[nH]nc(-c2ccncc2)n1/N=C/c1ccccc1Cl | 1.41 µM (active) | 
O=C(/C=C/Nc1ccc(S(=O)(=O)Nc2cnc3ccccc3n2)cc1)c1cccnc1 | 70.8 µM (active) | 
Cc1ccccc1-c1nc(CS(=O)(=O)CC(=O)Nc2cc(Cl)cc(Cl)c2)c(C)o1 |  | -2.38% (inactive)
COc1ccc(NS(=O)(=O)c2ccc(NC(C)=O)cc2)cc1OC |  | -48.3% (inactive)
CC(C)Sc1nnc([C@H](Cc2ccccc2)NC(=O)OC(C)(C)C)o1 | 35.5 µM (active) | 
CCOC(=O)c1cc2c(=O)n3ccccc3nc2n(Cc2ccco2)c1=NC(=O)c1ccc(F)cc1 |  | 9.03% (inactive)
CCN(CC(=O)Nc1ccc(NC(C)=O)cc1)C(=O)CSC(=S)N1CCCC1 |  | -6.65% [at 12.7 µM] (inactive)
CCCSc1nc2c(c(=O)n(C)c(=O)n2C)n1Cc1ccc(C)cc1 |  | -1.76% [at 102 µM] (inactive)
COc1ccc(-c2nn3c(=O)cc(CN4CCN(C(=O)c5ccc(OC)c(OC)c5)CC4)nc3s2)cc1 |  | 12.8% (inactive)
COc1ccc(OC)c(CNC(=O)c2c3c(nc4ccccc24)C(=O)N(C2CCCCC2)C3)c1 |  | 8.12% (inactive)
CC(C)c1ccc(NC(=O)c2cc(S(=O)(=O)N3CCc4ccccc4C3)ccc2F)cc1 | 25.1 µM (active) | 
Oc1ccc(N=Nc2nccs2)c(O)c1 | 44.7 µM (active) | 
CO[C@H]1[C@@H]2C=CO[C@@H](O[C@H]3O[C@@H](CO)[C@H](O)[C@@H](O)[C@@H]3O)[C@@H]2[C@@]2(CO)O[C@@H]12 |  | -4.51% [at 2.33 µM] (inactive)
CC(C)NC(=S)N1CCN(C(c2ccccc2)c2ccccc2)CC1 |  | 7.96% [at 102 µM] (inactive)
